Bioassay records as filed in PubChem BioAssay.
Most compounds without a hit are left out; they make up all but 28% or so of the library.
CD11b adhes inh = inhibitors of human CD11b/CD18 binding to fibrinogen; K562 CD11b/CD18 adhesion to fibrinogen, ATPlite luminescence; Mn2+ added to activate the integrin; inhibition, % at 10 µM; 93,000 tested, 0.54% active; AID 1497;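 active = primary inhibition of 50% or more at 10 µM, then 40% or more on retest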
CYP2C19 inh = blocks human cytochrome P450 2C19; CYP2C19 Supersomes, luciferin-H EGE luminescence, 30 min; inhibition, % at 5 µM; 96,000 tested, 21% active;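 active = CYP2C19 inhibition above a set limit at 5 µM in the primary screen, cut at about 50% in these data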;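 also: plate controls were negative control wells for no effect and 2.5 mM tranylcypromine positive control for full effect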
CYP2C9 inhib = inhibitors of human CYP2C9. P11712. AID 777. CYP2C9 Supersomes, luciferin-H conversion, luminescence. inhibition, % at 5 µM. 96,000 tested, 20% active;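 active = blocking of liver enzyme CYP2C9 beyond about 50% at 5 µM, limit read from the data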
Target sequence (P11712 whole entry, looked up): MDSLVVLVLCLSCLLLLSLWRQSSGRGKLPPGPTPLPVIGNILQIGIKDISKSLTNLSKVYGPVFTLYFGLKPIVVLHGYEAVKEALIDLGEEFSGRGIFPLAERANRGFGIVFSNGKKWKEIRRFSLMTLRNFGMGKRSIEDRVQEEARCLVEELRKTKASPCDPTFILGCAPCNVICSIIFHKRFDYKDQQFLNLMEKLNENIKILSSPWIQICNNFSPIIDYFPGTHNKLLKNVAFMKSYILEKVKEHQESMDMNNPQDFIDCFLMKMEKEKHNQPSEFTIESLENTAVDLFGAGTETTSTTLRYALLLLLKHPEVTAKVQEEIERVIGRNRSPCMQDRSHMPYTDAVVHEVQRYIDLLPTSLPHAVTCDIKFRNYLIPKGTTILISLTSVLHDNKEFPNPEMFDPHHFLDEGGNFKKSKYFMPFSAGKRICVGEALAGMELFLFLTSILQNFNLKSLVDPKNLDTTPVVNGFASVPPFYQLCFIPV
CYP2C19 activ = cytochrome P450 2C19 (human) activation; P33261; recombinant CYP2C19, luciferin-H EGE luminescence; stronger effect = higher value; 0 = fully inhibited enzyme, 1 = untreated enzyme; activation factor at 5 µM; 96,000 tested, under 10 active; AID 1025;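 active = activation factor of at least 2 at 5 µM in the primary screen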;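 also: 0 = wells with 2.5 mM tranylcypromine and 1 = vehicle-only wells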
Mac1 fbg enh = CD11b/CD18-fibrinogen binding enhancement; P05107+P11215; K562 CD11b/CD18 adhesion to fibrinogen, ATPlite luminescence; activation, % at 10 µM; 93,000 tested, 0.07% active;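 active = 10 µM primary screen giving 50% or more activity, confirmed by 40% or more on retest at that dose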
CYP2C9 act = CYP2C9 (human) activation; 96,000 tested, 1.4% active; P11712; activation factor at 5 µM; recombinant CYP2C9, luciferin-H conversion, luminescence; stronger effect = higher value; factor 1 = untreated enzyme, 0 = blocked;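 active = activation factor of 2 or more for CYP2C9 at a 5 µM dose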;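 also: 0 = sulfaphenazole-blocked wells and 1 = vehicle-only wells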
Active calls of the source: *; / = no result given.

SMILES | CD11b adhes inh | CYP2C19 inh | CYP2C9 inhib | CYP2C19 activ | Mac1 fbg enh | CYP2C9 act
Cc1ccc(-n2c(-c3cccs3)nc3ccccc3c2=O)cc1 | -1 | 36 | 58* | 0.6 | -4 | 0.4
CN(C)CCOC(=O)c1cn(Cc2ccccc2)c2ccccc12 | / | 23 | 13 | 0.8 | / | 0.9
CCOCC(=O)NC1CCSC1=O (centres undefined) | 0 | -3 | 6 | 1 | -3 | 0.9
CC1CCCCN1CC(=O)c1ccc2cc[nH]c2c1 (centres undefined) | -5 | 18 | 25 | 0.8 | 7 | 0.7
CN1C(=O)N(C)C(=O)C(CCc2ccncc2)(Cc2ccc3c(c2)OCO3)C1=O | 6 | 99* | 74* | 0 | -4 | 0.3
CCC(=NCCO)c1c(O)n(C2CCCCC2)c(=O)[nH]c1=O | -3 | 61* | 37 | 0.4 | 0 | 0.6
O=C(c1ccco1)c1cn(Cc2ccccc2Cl)c2ccccc12 | 31 | -27 | 89* | 1.3 | 2 | 0.1
C=Cn1c(P(=S)(N2CCOCC2)N2CCOCC2)cc2c1CCCC2 | -9 | 34 | 8 | 0.7 | 23 | 0.9
Cc1ccc2c(c1)CC1(CN2C)C(=O)NC(=O)N(c2cccc(C)c2C)C1=O (centres undefined) | -6 | 5 | 18 | 0.9 | 2 | 0.8
O=C(NC(Cc1ccccc1)C(=O)N1CCC2(CC1)OCCO2)C1CCCCC1 (centres undefined) | / | 18 | 15 | 0.8 | / | 0.8
CN(C)C1=C(C#N)C(c2ccccc2)=NP(N(C)C)(N(C)C)=N1 | -3 | 3 | 15 | 1 | 2 | 0.9
O=C1NC(=O)C(CCc2ccncc2)(C2CCCCC2)C(=O)N1 | -2 | 64* | 70* | 0.4 | 1 | 0.3
O=c1[nH]c2c(c(=O)n1C1CCCCC1)CCC2 | 3 | 25 | -7 | 0.8 | -2 | 1.1
CC(=O)Nc1ccccc1OC(=O)N(C)C | -7 | -9 | 0 | 1.1 | 0 | 1
COc1ccccc1N1C(=O)NC(=O)C2(Cc3cc(C)ccc3N(C)C2)C1=O (centres undefined) | -10 | 43 | 68* | 0.6 | 1 | 0.3
COc1ccccc1-n1c(O)c(C=NCCN2CCNCC2)c(=O)[nH]c1=O | / | 35 | 58* | 0.7 | / | 0.4
CCCCCn1c(=O)c(C(=O)NCc2ccncc2)c(O)c2ccccc21 | 62 | 71* | 74* | 0.3 | 5 | 0.3
CN=C(SCc1cc2c(cc1Cl)OCO2)c1c(O)n(C)c(=O)n(C)c1=O | 17 | 19 | 28 | 0.8 | -6 | 0.7
CCC(=O)c1cn(Cc2ccccc2C#N)c2ccccc12 | 9 | 76* | 52* | 0.2 | 6 | 0.5
COC(=O)C1=C(N)Oc2c(c(=O)oc3ccccc23)[C@]12C(=O)N(C)c1ccccc12 | 25 | 68* | 68* | 0.3 | -2 | 0.3
Cc1cccc(C2=NCC(=O)N(CC(=O)NCc3ccco3)c3sc4c(c32)CCCC4)c1 | -3 | 51* | 59* | 0.5 | 17 | 0.4
Cc1cc(OC(=O)CCCNC(=O)OC(C)(C)C)c2c3c(c(=O)oc2c1)CCC3 | / | 41 | 55* | 0.6 | / | 0.4
CC1CCCC(C)N1/N=C/c1c[nH]c2ccc(Br)cc12 (centres undefined) | 13 | / | / | / | 1 | /
COc1cc(/C=N/NP(=S)(c2ccccc2)c2ccccc2)ccc1O | -7 | 42 | 82* | 0.6 | 0 | 0.2
COc1cccc(-c2cc(C(F)(F)F)n3nc(C(=O)N4CCC5(CC4)OCCO5)cc3n2)c1 | -1 | 77* | 69* | 0.2 | 5 | 0.3
SMILES | CD11b adhes inh | CYP2C19 inh | CYP2C9 inhib | CYP2C19 activ | Mac1 fbg enh | CYP2C9 act
CCCCOC(=O)COc1cc(C)cc2oc(=O)c3c(c12)CCC3 | -1 | 40 | 46 | 0.6 | 2 | 0.5
O=C(COc1ccccc1)c1cn(Cc2ccccc2)c2ccccc12 | -10 | / | / | / | 0 | /
CN(C)C(=O)Oc1cccc2c(OC(=O)N(C)C)cccc12 | -9 | -10 | 21 | 1.1 | 0 | 0.8
COc1ccc(C2=NCC(=O)N(CC(=O)NCc3ccco3)c3sc4c(c32)CCCC4)cc1 | 1 | 16 | 12 | 0.8 | -4 | 0.9
CCOc1ccc(Br)c(C2(O)CC(C)N(C)CC2C)c1 (centres undefined) | 28 | -11 | -18 | 1.1 | -3 | 1.2
COCCOC(=O)c1c(C)oc2ccc(OC(=O)N(C)C)cc12 | 24 | 63* | 42 | 0.4 | 8 | 0.6
CCOP(=S)(OCC)c1ccc(N(C)C)cc1 | 9 | 14 | 38 | 0.9 | -5 | 0.6
CC1(C)CN2C(c3ccc(Cl)cc3)N2C1 (centres undefined) | 1 | -8 | -13 | 1.1 | -2 | 1.1
CN(C)C(=O)Oc1ccc(OC(=O)N(C)C)cc1 | -9 | 9 | 19 | 0.9 | 0 | 0.8
O=c1[nH]c(=O)n(Cc2ccccc2)c(O)c1C=NCCN1CCNCC1 | 2 | 17 | 23 | 0.8 | -1 | 0.8
CCN1CCC2(CCNC2)C1 (centres undefined) | 5 | -24 | -19 | 1.2 | -1 | 1.2
O=C(O)c1c[nH]c2ccc(S(=O)(=O)N(CCCl)CCCl)cc12 | 7 | -16 | -18 | 1.2 | -4 | 1.2
Cc1ccc(N(C)C(=O)Oc2cccc3cccnc23)cc1 | 2 | 87* | 49 | 0.1 | -1 | 0.5
N#Cc1ccccc1Cn1cc(C(=O)c2ccco2)c2ccccc21 | -9 | 66* | 56* | 0.3 | -2 | 0.4
COc1cc(/C=N/NC(=O)CN2CC(c3ccccc3)CC2=O)ccc1OC(=O)N(C)C (centres undefined) | / | -3 | -24 | 1 | / | 1.2
CN1CCc2nc3sc(C#N)c(N)c3c(-c3cccs3)c2C1 | -33 | 10 | 56* | 0.9 | 21 | 0.4
Oc1ccc(/C=N/NP(=S)(c2ccccc2)c2ccccc2)cc1 | 22 | 79* | 86* | 0.2 | -5 | 0.1
CCn1cc(C(=O)c2cccs2)c2ccccc21 | -9 | 11 | -209 | 0.9 | -6 | 3.1*
CC1(C)C2CC=C(CN3CCOCC3)C1C2 (centres undefined) | -14 | -2 | -16 | 1 | 2 | 1.2
CN(C)c1ccc(P(=S)(N(C)C)N(C)C)cc1 | 19 | 95* | 5 | 0 | 0 | 0.9
C=CCOC(=O)COc1cc(C)cc2oc(=O)c3c(c12)CCC3 | -6 | 84* | 58* | 0.2 | -2 | 0.4
COc1cc(OC)c(OC)cc1CNC(C)C(O)c1ccccc1 (centres undefined) | 0 | 67* | -16 | 0.3 | -5 | 1.2
N#Cc1ccccc1Cn1cc(C(=O)C2CC2)c2ccccc21 | -22 | 31 | 17 | 0.7 | -4 | 0.8
